Bioassay records deposited in PubChem by National Center for Advancing Translational Sciences (NCATS).
Pol kappa inh: qHTS for Inhibitors of Polymerase Kappa; hit rate 0.53% among 400,000; Potency, µM (highest dose often 107 µM), for the others: at the top dose activity, negative = inhibition, usual class: inhibitors; DNA polymerase kappa (Homo sapiens), Q9UBT6; purified Pol kappa, fluorescent DNA synthesis assay, 10 min; AID 588579, 2011; also: potency is read from the fitted curve at half-maximal effect; % is scaled to controls: 0 for no effect and ±100 for the full control effect
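Kinetic fluorescence screen: compound preincubated 15 min RT with 10 nM enzyme; 50 nM substrate (final) initiates; reads at 0/10 min.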
PI5P4K alpha inh: qHTS for Inhibitors of phosphatidylinositol 5-phosphate 4-kinase (PI5P4K). Phosphatidylinositol 5-phosphate 4-kinase type-2 alpha (Homo sapiens), P48426. PI5P4Kalpha enzyme, ADP-Glo luminescence, 60 min; active compounds read low. max response, %. hit rate 1.2% among 330,000. AID 652105, 2013; active = max response of -50% or lower; inconclusive = between -30% and -50%; inactive = -30% or higher; also: value at the top dose of about 77 µM; % is scaled to controls: 0 for no effect and ±100 for the full control effect
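Enzyme plus substrate dispensed, test compounds pinned in, then ATP (5 microM final) added. After 60 min at RT, ADP-Glo reagent 1 for 45 min and reagent 2 for 30 min preceded luminescence imaging.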
Pol eta inh: qHTS for Inhibitors of Polymerase Eta; Potency, µM (series often up to 114 µM), for inactives: at the highest dose activity change, negative = inhibition, actives largely listed as inhibitors; recombinant Pol eta, fluorescent DNA replication assay; hit rate 1.2% among 390,000; also: potency is read from the fitted curve at half-maximal effect; % is scaled to controls: 0 for no effect and ±100 for the full control effect
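Pol eta (10 nM) was preincubated with compounds for 15 min at room temperature, after which fluorescent replication substrate (50 nM final) was added to start the reaction. Fluorescence was read kinetically at 0 and 10 min.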
POLI inh: qHTS for Inhibitors of Polymerase Iota; DNA polymerase iota (Homo sapiens), Q9UNA4; Pol iota fluorescent replication assay, 10 min; Potency, µM (highest dose often 115 µM), inactives show at the top dose activity, negative = inhibition, hits mostly inhibitors; hit rate 1% among 390,000; also: potency is read from the fitted curve at half-maximal effect
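Fluorescent replication assay read twice, at 0 min and 10 min after adding 50 nM (final) substrate. Enzyme (10 nM) and compounds were first incubated 15 min at room temperature; enzyme-free buffer wells were negative controls.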
Pol beta inh: qHTS Assay for Inhibitors of DNA Polymerase Beta; Pol beta primer extension/strand displacement, fluorescence kinetic; Potency, µM (top dose mostly 114 µM), for inactives: at the top dose activity change, negative = inhibition, most hits filed as inhibitors; hit rate 1.3% among 340,000; also: potency is read from the fitted curve at half-maximal effect; % is scaled to controls: 0 for no effect and ±100 for the full control effect
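Preincubation: enzyme (10 nM) with compound, 15 min, RT. Reaction: substrate added to 50 nM final. Reads: 0 and 10 min. Analysis: normalized, Hill fit.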
12-LOX inh: Primary qHTS assay for inhibitors of human arachidonate 12S-lipoxygenase (ALOX12): Round 2; Potency, µM (highest dose often 108 µM), for inactives: top-dose activity change, negative = inhibition, hits mostly inhibitors; Polyunsaturated fatty acid lipoxygenase ALOX12 (Homo sapiens), P18054; hit rate 1.1% among 580,000; purified 12hLO, xylenol orange hydroperoxide absorbance; also: potency is read from the fitted curve at half-maximal effect; % is scaled to controls: 0 for no effect and ±100 for the full control effect
Target sequence (P18054 whole entry, looked up): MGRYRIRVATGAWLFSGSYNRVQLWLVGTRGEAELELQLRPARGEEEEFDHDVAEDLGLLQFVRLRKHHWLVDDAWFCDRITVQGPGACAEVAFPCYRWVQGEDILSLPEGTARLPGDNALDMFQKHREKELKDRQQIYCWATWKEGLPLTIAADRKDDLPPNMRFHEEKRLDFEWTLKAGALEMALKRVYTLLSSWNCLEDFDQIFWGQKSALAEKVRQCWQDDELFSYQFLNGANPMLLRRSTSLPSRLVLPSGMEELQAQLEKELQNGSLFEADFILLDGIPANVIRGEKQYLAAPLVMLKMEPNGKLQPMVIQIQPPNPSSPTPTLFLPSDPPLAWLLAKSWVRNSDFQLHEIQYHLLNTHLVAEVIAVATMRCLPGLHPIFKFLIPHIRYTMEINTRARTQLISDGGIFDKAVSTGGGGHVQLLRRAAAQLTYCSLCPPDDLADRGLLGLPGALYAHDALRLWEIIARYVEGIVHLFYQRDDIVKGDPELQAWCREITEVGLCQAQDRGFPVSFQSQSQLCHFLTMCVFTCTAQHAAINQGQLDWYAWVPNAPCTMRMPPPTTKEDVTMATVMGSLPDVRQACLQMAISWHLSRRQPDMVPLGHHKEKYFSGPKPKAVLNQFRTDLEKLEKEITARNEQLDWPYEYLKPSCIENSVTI
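Purified human 12hLO (150 nM final) in 25 mM Hepes, 0.01% Triton X-100, pH 7.0 was preincubated 15 min at room temperature with compound. Then 40 uM arachidonic acid was added, 30 min. Hydroperoxide was read by Fe-XO absorbance ratio 573/405 nm.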
Starred values were filed as active, the others as inactive; ? = inconclusive; nt = not tested or not shown; [ ] = dose if it differs, or a comment. In the library only some 2.9% were active in any assay of this set; here they are far more common. Unless noted, calls follow the shape of the dose curve; as a rule, active = well fitted inhibition curve with a large enough effect; inconclusive = small, poorly fitted or top-dose-only effect, or another doubt; inactive = no such curve, though single readings can be large or run the other way.

SMILES | Pol kappa inh | PI5P4K alpha inh | Pol eta inh | POLI inh | Pol beta inh | 12-LOX inh
CC(C)(C)c1ccc(C(=O)NNC(=S)NCC2CCCO2)cc1 (configuration not stated) | 4% | -4 | -22% | 27% | ? | 38%
CC(=O)NC1(C)CCN(Cc2cnc(-c3cccc(C(F)(F)F)c3)s2)CC1 | nt | nt | nt | nt | nt | 28µM*
COc1ccccc1Nc1nn2c(=O)c3ccc(C(=O)NCc4cccs4)cc3nc2s1 | 4%[60.1 µM] | nt | ? | 28% | ? | 4%
COc1ccc(NC(=O)CCc2nnc3ccc(NCc4ccc5c(c4)OCO5)nn23)cc1 | -14% | 0 | -13% | 45µM* | ? | -5%
COc1ccccc1-n1c(C)cc(/C=C2\C(=N)N3N=C(CC(=O)N4CCOCC4)SC3=NC2=O)c1C | 0% | 0 | -2% | 14% | 22% | -21%
Cn1c(=O)[nH]c(=O)c2c1[nH]c(=S)n2CCCc1ccccc1 | -12% | -52* | ? | -28% | 43% | ?
COc1ccc(CN2C(=O)c3cccnc3C2Nc2cc(Cl)ccc2OC)cc1 (configuration not stated) | -18% | nt | -4% | ? | 13% | 13µM*
Cc1ccc(S(=O)(=O)/C(C#N)=C\c2ccc(OCCC(C)C)cc2)cc1 | nt | nt | nt | nt | nt | 5%
Cc1ccc(C)c(-n2c3nc(=O)n(C)c(=O)c-3cc3ccccc32)c1 | 9% | -3 | -8% | 10% | 13% | ?
O=C(Cn1ncc(Cl)c(Cl)c1=O)NC(=O)NC1CCCCC1 | -15% | -50* | ? | ? | nt | ?
Cc1ccc(C(=O)n2nc(-c3ccco3)nc2NCc2cccs2)cc1 | -23% | nt | -28% | 32% | 3% | 6%
CC(Oc1ccc(O)cc1)(P(=O)(O)O)P(=O)(O)O | 13µM* | nt | nt | nt | nt | -19%[57.4 µM]
O=C(Oc1csc(=S)n1C(=O)c1ccccc1)c1ccccc1 | -29% | -75* | -1% | 15% | 5% | nt
O=C(/C=C/c1cccnc1)c1cccc(O)c1 | -1% | 2 | -19% | ? | 14% | 8.9µM*
Oc1c(Br)cc(/C=N/n2c(-c3ccccc3)n[nH]c2=S)c(O)c1Br | 40µM* | -85* | 10µM* | ? | 88% | nt
S=C1NC2(CCCCC2)NN1c1ccccc1 | -2% | -10 | -6% | 47% | -2% | ?
CCOC(=O)C(O)(c1ccc(N(C)C(=O)Nc2ccc(Cl)c(Cl)c2)cc1)C(F)(F)F (configuration not stated) | nt | nt | nt | nt | nt | -22%
N#Cc1c(-c2ccncc2)c2c([nH]c1=S)CCCC2 | -19% | -60* | 0% | -1% | -12% | 20µM*
COc1ccccc1C1CCN(Cc2ccc3ccccc3c2)CC1 | -3% | 11 | -10% | 42% | 1% | 14µM*
S=C(NCCCCN(Cc1ccc(Cl)cc1)c1ccc(Br)cn1)NCCCc1cnc[nH]1 | 1% | nt | nt | ? | nt | 35µM*
COc1ccc(C2Cn3nnc(C(=O)N4CCN(C(=O)Cc5ccc(Cl)cc5)CC4)c3CO2)cc1 (configuration not stated) | nt | nt | nt | nt | nt | 1%
Cc1ccc(C(=O)O)cc1NC(=O)CC(C)(C)C | nt | nt | nt | nt | nt | -3%
CC(C)S(=O)(=O)c1nsc2nc(=O)c(/C=C3\C=Nc4ccccc43)c(N)n12 | ? | -79* | 32µM* | -12% | 40µM* | ?
Cc1ccc(S(=O)(=O)Nc2cc(C(N)=O)cc(F)c2C)cc1Cl | nt | nt | nt | nt | nt | -38%
C(=C\c1ccccc1)/C=N/Nc1nc2ccccc2s1 | -5% | nt | -18% | 25% | 0% | 11%
